Screening results deposited in PubChem BioAssay by several laboratories.
MMP-13 inhibitor: blocks human MMP13 activity | P45452 | 0.07% of 65,000 active | inhibition, % at 4 µM | MMP-13 fTHP FRET cleavage, Mca fluorescence;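 active means inhibition above the mean of compound-free control plate wells plus 3 SD, cut at about 14% in these data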
CD11b adhes enh: CD11b/CD18-fibrinogen binding enhancement. P05107+P11215. K562 CD11b/CD18 adhesion to fibrinogen, ATPlite luminescence. activation, % at 10 µM. 0.07% of 93,000 active. AID 1499;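 active means 10 µM primary screen giving 50% or more activity, confirmed by 40% or more on retest at that dose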
Mac1 fbg inh: inhibitors of human CD11b/CD18 binding to fibrinogen; K562 CD11b/CD18 adhesion to fibrinogen, ATPlite luminescence; Mn2+ added to activate the integrin; inhibition, % at 10 µM; 0.54% of 93,000 active;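 active means primary inhibition of 50% or more at 10 µM, then 40% or more on retest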
FAK inh: FAK (human) kinase inhibition. Q05397. biochemical FAK kinase activity assay. inhibition, %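 (tested at 7 µM)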. 0.84% of 97,000 active. AID 727
Target sequence (Q05397 whole entry, looked up): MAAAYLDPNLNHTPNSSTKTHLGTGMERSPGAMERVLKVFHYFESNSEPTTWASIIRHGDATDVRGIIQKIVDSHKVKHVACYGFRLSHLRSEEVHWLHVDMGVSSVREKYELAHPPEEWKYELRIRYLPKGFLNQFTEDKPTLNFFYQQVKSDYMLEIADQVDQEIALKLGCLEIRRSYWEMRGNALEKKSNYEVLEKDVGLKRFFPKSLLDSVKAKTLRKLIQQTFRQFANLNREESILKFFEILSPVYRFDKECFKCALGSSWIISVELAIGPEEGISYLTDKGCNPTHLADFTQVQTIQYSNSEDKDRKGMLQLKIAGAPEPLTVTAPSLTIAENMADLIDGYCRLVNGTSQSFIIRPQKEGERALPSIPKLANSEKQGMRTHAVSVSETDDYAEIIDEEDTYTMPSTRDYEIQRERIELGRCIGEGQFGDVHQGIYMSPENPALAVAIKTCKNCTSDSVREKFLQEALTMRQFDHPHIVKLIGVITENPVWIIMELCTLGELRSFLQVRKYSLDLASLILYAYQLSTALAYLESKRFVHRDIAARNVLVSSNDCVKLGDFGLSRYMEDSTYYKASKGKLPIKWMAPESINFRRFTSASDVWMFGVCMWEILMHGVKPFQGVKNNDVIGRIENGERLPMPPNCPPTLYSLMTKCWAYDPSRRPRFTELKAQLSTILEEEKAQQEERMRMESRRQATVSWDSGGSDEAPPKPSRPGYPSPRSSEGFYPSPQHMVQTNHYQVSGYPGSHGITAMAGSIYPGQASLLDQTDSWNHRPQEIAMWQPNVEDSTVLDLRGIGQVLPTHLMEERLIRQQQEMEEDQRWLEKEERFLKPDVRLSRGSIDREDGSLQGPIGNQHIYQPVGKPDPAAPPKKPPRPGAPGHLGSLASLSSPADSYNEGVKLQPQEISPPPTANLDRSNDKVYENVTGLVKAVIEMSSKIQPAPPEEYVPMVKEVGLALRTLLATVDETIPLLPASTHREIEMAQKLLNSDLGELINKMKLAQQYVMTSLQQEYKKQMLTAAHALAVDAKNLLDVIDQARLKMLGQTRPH
FAK inh conf: confirmation of human focal adhesion kinase (FAK) inhibitors; FAK kinase biochemical inhibition assay; 28% of 750 active; shares compounds with FAK inh; inhibition, % at 7 µM
Hits are given with their value; - = inactive; . = not tested or not shown. Shown are actives, neighbours in structure and some others; about 1.1% of the full set was active somewhere. Unless noted, no stated cut-off is given here; in the data, active means inhibition above about 19%; inactive means the rest.

SMILES | MMP-13 inhibitor | CD11b adhes enh | Mac1 fbg inh | FAK inh | FAK inh conf
CC(=O)[C@H]1[C@@H]2C(=O)N(c3cccc(Cl)c3)C(=O)[C@@H]2[C@H]2c3ccccc3C=CN21 | - | - | - | 23 | -
Clc1cccc(-c2nc(-c3ccccn3)no2)c1 | - | - | - | - | .
COc1ccc2cc3cc(C(=O)Nc4ccc5c(c4)OCCO5)oc3nc2c1 | - | - | - | 43 | -
COc1ccccc1OCC(=O)Nc1ccc(S(=O)(=O)N2CCCCCC2)cc1 | - | - | - | - | .
CCOC(=O)Oc1ccc2c(=O)c(Oc3cccc(C)c3)coc2c1 | . | . | . | - | .
O=C(Cc1cccs1)Nc1ccc(S(=O)(=O)N2CCCCC2)cc1 | - | - | - | 22.8 | -
COc1cc(OC)cc(-c2nnc(SCc3c(F)cccc3Cl)o2)c1 | - | - | - | - | .
Cc1ccccc1C(=O)N1CCCN(C(=O)c2ccccc2C)CC1 | - | - | - | - | .
CC(C(=O)O)N1C(=O)/C(=C/C=C/c2ccco2)SC1=S (stereo not drawn) | . | . | . | 100 | 23
Cc1sc(NC(=O)c2sc3nc4c(C)cccc4cc3c2N)c(C#N)c1C | . | . | . | 29 | -
COCc1[nH]nc2c1C(c1cc(OC)c(O)c(OC)c1)C(C#N)=C(N)O2 (stereo not drawn) | - | - | - | . | .
Cc1ccc(NCc2ccccc2O)cc1 | . | - | - | - | .
CCOc1ccc2[nH]c(=O)c(CN(Cc3nnnn3Cc3ccco3)C3CCCCC3)cc2c1 | - | - | - | 39 | -
COC(=O)c1c(C)[nH]c(O)c1C=Nc1ccc(C(C)C)cc1 | . | . | . | 29 | -
O=C(NCCO)c1ccc2nc(-c3ccco3)c(-c3ccco3)nc2c1 | . | - | - | - | .
Nc1ncnc2nc(SCc3ccc(Cl)cc3Cl)[nH]c12 | . | - | - | 25 | -
Cc1cc(C)cc(-n2c(C)cc(/C=N/NC(=O)c3cccc([N+](=O)[O-])c3C)c2C)c1 | . | - | - | - | .
Nc1c(N2CCCC2)cc(Cl)c2nonc12 | - | - | - | 40 | -
Cc1cc(N)ccc1N1CCCC1 | . | . | . | 74 | 58
Cc1cc([N+](=O)[O-])c2[nH]c(C(=O)N/N=C/c3ccccc3C(=O)O)c(-c3ccccc3)c2c1 | . | . | . | 29 | -
COc1ccc2c(c1)CCc1c(C(=O)Nc3ccn(Cc4ccc(C)cc4)n3)noc1-2 | - | - | - | 26 | -
CN(C)CCN1CCc2ccccc21 | . | - | - | 32 | 45
COCCn1nnnc1SCC(=O)c1ccc(F)cc1 | - | . | . | - | .
O=C(O)[C@H](CO)Nc1ncnc2sc3c(c12)CCC3 | . | . | . | - | .
CC(=O)n1nc(-c2cccc(C)c2)nc1SCC(=O)Nc1ccccc1 | . | - | - | 19.1 | -
SMILES | MMP-13 inhibitor | CD11b adhes enh | Mac1 fbg inh | FAK inh | FAK inh conf
CC(C)c1nc(SCC(=O)Nc2nc3c(s2)CCCC3)c2ccccc2n1 | . | - | - | 19.6 | -
O=C(NNc1ccccc1[N+](=O)[O-])Nc1ccccc1 | . | - | - | 20.8 | -
Cc1ccc2c(c1)cc1c(=O)[nH]ncn12 | . | . | . | 37 | -
CC1(c2ccccc2)NC(=O)N(CC(=O)Nc2cccc(C#N)c2)C1=O (stereo not drawn) | - | - | - | . | .
N#Cc1ccccc1/C=N/Nc1nc(-c2ccccc2)c2cc(Cl)ccc2n1 | . | - | - | 50 | 34
CCOC(=O)c1c(C)[nH]c(O)c1C=Nc1ccc(Cl)cc1 | . | . | . | - | .
COC(=O)c1ccc(COc2ccc(/C=C(\C#N)c3nc4ccccc4[nH]3)cc2OC)o1 | . | . | . | 55.5 | 22.6
COc1ccc([N+](=O)[O-])cc1COc1cc(C)cc2oc(=O)cc(-c3ccccc3)c12 | . | - | - | 27 | 22
Cc1ccc(NC(=O)CN2C(=O)S/C(=C/c3ccc(-c4cc(C(=O)O)ccc4C)o3)C2=O)cc1C | . | 61 | - | 75 | -
C=CCn1c(P(=O)(O)c2ccccc2)nc2ccccc21 | . | . | . | 34.7 | 23.6
O=C(Nc1ccc2c(c1)OCCO2)c1cccc2nc3ccccc3nc12 | . | . | . | 38 | -
O=c1nc2s/c(=C\c3ccco3)c(=O)n2nc1Cc1ccc(F)cc1 | - | - | - | 24.4 | -
Cc1cc(NCCCN)nc(-c2ccccc2O)n1 | - | - | - | 21 | -
c1csc(Cc2nn3c(-c4n[nH]c5c4CCC5)nnc3s2)c1 | - | - | - | 27.6 | -
CN1CCN(S(=O)(=O)c2ccc(NC(=O)Cc3cccs3)cc2)CC1 | - | - | - | - | .
N#Cc1nc(-c2ccccc2)oc1NCc1ccco1 | . | - | - | 21 | -
O=C(c1ccco1)[C@@H]1[C@@H]2C(=O)N(c3ccc(Br)cc3)C(=O)[C@@H]2C2c3ccccc3C=CN21 (stereo partly drawn) | - | - | - | 19 | -
COc1ccc(CCNC(=O)c2c(-c3ccccc3Cl)noc2C)cc1 | . | - | - | - | .
CC(C)(C)n1nc(-c2ccc(F)cc2)c2c(N)ncnc21 | . | - | - | 32 | -
CCN(CCO)c1nc(SC)nc2c1sc1nc(-c3ccco3)c3c(c12)CCC3 | . | 117 | - | 72 | -
Cc1oncc1C(=S)Nc1ccccc1 | - | - | - | - | .
Cc1ccc2nsnc2c1S(=O)(=O)Nc1cccc2nsnc12 | - | - | - | 71 | 48
O=C(Cc1ccc(S(=O)(=O)N2CCOCC2)s1)Nc1nc2c(s1)CCCC2 | . | - | - | 23 | -
COc1ccc(C(=O)OCC(=O)c2ccccc2)cc1S(=O)(=O)N1CCOCC1 | . | - | - | - | .
CCn1c(SCC(=O)Nc2cccc(C(C)=O)c2)nnc1C(C)C | - | - | - | - | .
SMILES | MMP-13 inhibitor | CD11b adhes enh | Mac1 fbg inh | FAK inh | FAK inh conf
O=C(COc1ccc(/C=N/NC(=O)c2cc3ccccc3o2)cc1Br)Nc1ccccc1 | . | . | . | 26.1 | 35.6
Cc1ccc(C)c(NS(=O)(=O)c2c(C)ccc3nsnc23)c1 | - | - | - | - | .
Cc1nc(NS(=O)(=O)c2cccs2)c2c3c(sc2n1)CCC3 | - | - | - | - | .
COc1ccc(F)cc1S(=O)(=O)N1CCCC(C)C1 (stereo not drawn) | . | - | - | - | .
CONC(=O)Nc1ccccc1[N+](=O)[O-] | . | - | - | . | .
CCc1ccc2nc3n[nH]c(N)c3cc2c1 | . | . | . | 40.4 | 19.6
O=C(Nc1ccc(-c2nc3ccc(NC(=O)c4cccs4)cc3[nH]2)cc1)c1cccs1 | . | - | - | 53 | 47
Cn1c(SCC(=O)Nc2ccc3nc(SCC(=O)NC4CC4)sc3c2)nnc1-c1ccccc1 | . | - | - | . | .
CCSc1nc2c(sc3ccccc32)c(=O)n1C(C)C | . | - | - | - | .
O=C(CNC(=O)c1ccc([N+](=O)[O-])cc1)N/N=C\c1ccc(OC(=O)c2ccccc2)cc1 | . | - | - | 25 | -
CCOC(=O)c1c(NC(=O)CSc2nncn2C)sc(C)c1C | . | - | - | - | .
COC(=O)c1cc2oc3ccccc3c2n1CC(=O)N1CCCc2ccccc21 | . | - | - | - | .
CCOc1ccc(NS(=O)(=O)c2ccc(NC(=O)C3CCCO3)cc2)cc1 (stereo not drawn) | . | - | - | - | .
O=C(/C=C\Nc1ccccn1)c1ccccc1 | - | - | - | - | .
O=P(O)(O)c1ccccc1OCCOCCOc1ccccc1P(=O)(O)O | - | . | . | . | .
CC(C)Sc1nc2ccccc2n1CC(N)=O | - | - | - | - | .
O=c1c(O)c(-c2ccc3c(c2)OCO3)oc2ccccc12 | - | - | - | 20 | -
